# Test results published in PubChem BioAssay.
# Results filed as inconclusive are left out. Active and inactive are the calls of the source. Unless noted, cut-off not given; nearly all actives show AC50 up to about 26 µM.
# Experiments:
# [1] = ovarian cancer cell viability with rucaparib, profiling panel, oncology-focused library, rucaparib conditional (AID 1508598;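 active means normalized viability below 100% at a tested concentration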); settings: patient-derived ovarian cancer cells, CellTiter-Glo viability, 144 h, at 5 µM, stronger effect = lower value
# [2] = growth inhibition of DIPG glioma cells, dose response, cell-based, SU-DIPG-XVII, MIPE5.0, CellTiter-Glo, qHTS (AID 1347060); settings: SU-DIPG-XVII viability, CellTiter-Glo ATP luminescence;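 on AC50: cells exposed to compound for 48 hours before viability readout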
# [3] = viability loss in pontine glioma line – cell-based, SU-DIPG-XXV, MIPE5.0, CellTiter-Glo, qHTS, dose response (AID 1347065); settings: CellTiter-Glo ATP luminescence;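 further: cells exposed to compound for 48 hours before ATP readout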
# [4] = JHH-DIPG-1 glioma cell viability, MIPE5.0 library, CellTiter-Glo luminescence, qHTS (AID 1347067); settings: JHH-DIPG-1 glioma viability, CellTiter-Glo ATP luminescence;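 further: cells exposed to compound for 48 hours before readout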
# [5] = sensitizers of A549 cells to miR-34 induction, primary screen, imaging, A549 dox-inducible miR-34, nuclei and caspase counts (AID 1347080;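 active means compounds whose cell count with miR-34 switched on is under 0.7 times the count with it off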); settings: A549 miR-34 inducible, Hoechst nuclei count, 48 h
# [6] = survival rescue of mitochondrial mutant cells in low glucose, primary screen, MELAS cybrids, Rieske KO mouse fibroblasts, CellTiter-Glo (AID 1508586;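 active means mean z-score across replicates of 1.96 or higher in either the MELAS or the Rieske mutant cell line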;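 further: z relative to plate mean and SD of compound and empty wells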)
# [7] = SU-DIPG-XXV glioma cell viability, MIPE5.0 library, qHTS (AID 1347068; cut-off not given, nearly all actives have IC50 up to about 30 µM;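 on IC50: cells exposed to compound for 48 hours before viability readout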)
structure (smiles),measurement,setting,value
CN[C@H]1CN(c2ccc3c(=O)c(C(=O)O)cn(-c4nccs4)c3n2)C[C@@H]1OC,viability,"[1]; OCI-C5x cells, with rucaparib 10 µM, 100% = cells with rucaparib alone",9.22% (active)
same,viability,"[1]; OCI-C5x cells, without rucaparib",12.6% (active)
same,viability,"[1]; OCI-P5x cells, with rucaparib 20 µM, 100% = cells with rucaparib alone",9.42% (active)
same,viability,"[1]; OCI-P5x cells, without rucaparib",6.69% (active)
CCCc1cc(C)[nH]c(=O)c1CNC(=O)c1cc(-c2ccc(N3CCN(C(C)C)CC3)nc2)cc2c1cnn2C(C)C,AC50,[2],26.3 µM (active)
same,AC50,[3],20.9 µM (active)
same,AC50,[4],14.8 µM (active)
same,fold change,"[5]; stronger effect = lower value, cell number ratio, induced over uninduced",0.939 (inactive)
same,fold change,[5]; measured here: relative caspase fold change +Dox/-Dox,0.565
same,cell count,"[5]; measured here: total cells with miR-34 induction, stronger effect = lower value",6600
same,cell count,[5]; measured here: total cells without miR-34 induction,7030
same,z-score,"[6]; MELAS cybrid survival, CellTiter-Glo 48 h, stronger effect = higher value",0.696 (inactive)
same,z-score,"[6]; Rieske KO mouse fibroblast survival, CellTiter-Glo 72 h",-0.809
COCCOC(=O)N1CCN(S(=O)(=O)c2cc(F)c(Oc3ccc(Cl)cc3)c(F)c2)C(C(=O)NO)C1 (stereo unspecified),outcome,[2],inactive
same,AC50,[4],16.6 µM (active)
same,IC50,[7],20.9 µM (active)
N#Cc1cccc(-c2c[nH]c3ncnc(N4CCOCC4)c23)c1,outcome,[2],inactive
same,outcome,[3],inactive
same,outcome,[7],inactive
CN(C)c1ccc(Nc2nc(N)n(C(=O)c3c(F)cccc3F)n2)cc1,AC50,[2],8.33 µM (active)
same,AC50,[3],5.25 µM (active)
same,IC50,[7],14.8 µM (active)
C[C@H](NC(=O)CCC(F)(F)F)C(=O)N[C@@H]1C(=O)N(CCO)c2ncccc2-c2ccccc21,outcome,[2],inactive
same,outcome,[4],inactive
Cn1ncc(NC(=O)c2nc(-c3c(F)cccc3F)sc2N)c1N1CC[C@@H](N)[C@H](F)CC1,outcome,[2],inactive
same,outcome,[4],inactive
